Assay outcomes (PubChem BioAssay)
Most compounds without a hit are left out; they make up all but 7.5% or so of the library.
HCMV antiviral – blocks human cytomegalovirus replication; activity change, negative = inhibition, % at 57.5 µM; 410,000 tested, 4.5% active; HFF cells, HCMV-luciferase reporter, 72 h; stronger effect = lower value; in the data active means activity change below about -60%; inconclusive means no clear call, values can overlap the other calls; inactive means above about -39%
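HFF cells seeded 16 h at 37C, treated with compounds, infected with luciferase-reporter HCMV at MOI 1 PFU/cell; luciferase read at 72 h post infection, normalized to buffer-only and Salinomycin controls.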
Vaccinia Venus – inhibitors of vaccinia virus (Venus reporter); Vaccinia virus Venus reporter expression, fluorescence; Potency, µM (doses to about 36.5 µM), inactives show top-dose activity change, negative = inhibition, actives largely listed as inhibitors; 330,000 tested, 0.46% active; calls by dose curve; tested in A549 cells; further: potency means the concentration at half of the fitted maximal effect; nearly all actives have a fitted effect of over 30% in size
HCV inh – inhibitors of hepatitis C virus infection; 340,000 tested, 3.4% active; Potency, µM (doses to about 41.8 µM), without a hit: at the top dose activity change, negative = inhibition, most hits filed as inhibitors; Huh7.5.1 HCVcc-Cre infection, luciferase reporter, 44 h; further: potency means the concentration at half of the fitted maximal effect
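Whole-lifecycle infectious HCVcc-Cre system; cells 1,000/well, compound then virus (~0.5 moi) added 4 h after plating, 44 h culture. Luciferase read 15 sec following 15 min substrate incubation, room temp.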
VACV mCherry inh – inhibitors of vaccinia virus infection (mCherry reporter signal); Vaccinia virus mCherry reporter infection, fluorescence; Potency, µM (titrated, usually from 36.5 µM), inactives show at the top dose activity change, negative = inhibition, actives largely listed as inhibitors; 310,000 tested, 0.63% active; AID 720579; calls by dose curve; tested in A549 cells; further: potency means the concentration at half of the fitted maximal effect; nearly all actives have a fitted effect of over 35% in size
Giardia FBPA inh-1 – Giardia lamblia aldolase inhibition. A8B2U2. purified Giardia FBPA. Potency, µM (doses to about 59.6 µM), for inactives: top-dose activity, negative = inhibition, usual class: inhibitors. 290,000 tested, 0.71% active; further: potency means the concentration at half of the fitted maximal effect; nearly all actives have a fitted effect of over 55% in size
Target sequence (A8B2U2 whole entry, looked up): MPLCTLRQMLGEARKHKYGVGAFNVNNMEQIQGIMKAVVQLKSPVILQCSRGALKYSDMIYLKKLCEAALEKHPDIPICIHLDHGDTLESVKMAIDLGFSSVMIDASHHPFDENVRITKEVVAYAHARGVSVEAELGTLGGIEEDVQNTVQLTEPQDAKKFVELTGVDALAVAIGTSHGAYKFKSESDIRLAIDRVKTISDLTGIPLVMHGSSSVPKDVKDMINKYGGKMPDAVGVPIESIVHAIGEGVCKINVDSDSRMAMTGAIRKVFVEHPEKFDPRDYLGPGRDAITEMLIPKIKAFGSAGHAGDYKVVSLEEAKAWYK
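40 nM FBPA preincubated 10 min at RT with compound (up to 57.5 uM final), then substrate plus GAPDH/TPI/NAD/arsenate coupling and diaphorase/resazurin added. Fluorescence read after 20 min at RT, 525/598 nm.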
FMDV inh – antivirals against foot and mouth disease virus; AID 1159524; 410,000 tested, 1.2% active; Potency, µM (titrated, usually from 57.9 µM), without a hit: at the top dose activity change, negative = inhibition, usual class: inhibitors; FMDV antiviral cell-based qHTS; calls by dose curve; tested in HEK293T cells; further: read-out not given here; potency means the concentration at half of the fitted maximal effect; nearly all actives have a fitted effect of over 45% in size
Giardia growth – blocks growth of Giardia lamblia trophozoites; shares compounds with Giardia FBPA inh-1; Giardia lamblia trophozoite growth inhibition; Potency, µM (doses to about 57.5 µM), for the others: top-dose activity change, negative = inhibition, actives largely listed as inhibitors; 1,500 tested, 5% active;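 further: potency means the concentration at half of the fitted maximal effect; trophozoites exposed to compound for 48 h at 37 °C; nearly all actives have a fitted effect of over 70% in size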
Mammal cell tox – counter-screen for Giardia aldolase inhibitors: mammalian cell toxicity; shares compounds with Giardia FBPA inh-1; mammalian cell viability counter-screen, qHTS; Potency, µM (titrated, usually from 57.5 µM), for the others: at the highest dose viability change, negative = toxicity, most hits filed as inhibitors; 1,500 tested, 4% active;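 further: Chinese hamster ovary cells used as mammalian cytotoxicity surrogate; viability measured as cellular ATP by luminescence; potency means the concentration at half of the fitted maximal effect; compound exposure lasted 48 h before reading; nearly all actives have a fitted effect of over 60% in size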
Giardia FBPA inh-2 – confirmation of Giardia fructose-bisphosphate aldolase inhibitors; 1,500 tested, 5% active; shares compounds with Giardia FBPA inh-1; purified Giardia aldolase enzyme activity, qHTS; AID 2787; Potency, µM (doses to about 57.5 µM), without a hit: at the top dose activity change, negative = inhibition, usual class: inhibitors; further: potency means the concentration at half of the fitted maximal effect; nearly all actives have a fitted effect of over 45% in size
Rabbit aldolase – selectivity test for Giardia aldolase inhibitors: rabbit aldolase; shares compounds with Giardia FBPA inh-1; Rabbit muscle FBPA enzyme inhibition, selectivity counter-screen; 1,500 tested, 4% active; Potency, µM (series often up to 57.5 µM), inactives show at the highest dose activity, negative = inhibition, most hits filed as inhibitors; further: potency means the concentration at half of the fitted maximal effect; nearly all actives have a fitted effect of over 60% in size
Target sequence (P00883 whole entry, looked up): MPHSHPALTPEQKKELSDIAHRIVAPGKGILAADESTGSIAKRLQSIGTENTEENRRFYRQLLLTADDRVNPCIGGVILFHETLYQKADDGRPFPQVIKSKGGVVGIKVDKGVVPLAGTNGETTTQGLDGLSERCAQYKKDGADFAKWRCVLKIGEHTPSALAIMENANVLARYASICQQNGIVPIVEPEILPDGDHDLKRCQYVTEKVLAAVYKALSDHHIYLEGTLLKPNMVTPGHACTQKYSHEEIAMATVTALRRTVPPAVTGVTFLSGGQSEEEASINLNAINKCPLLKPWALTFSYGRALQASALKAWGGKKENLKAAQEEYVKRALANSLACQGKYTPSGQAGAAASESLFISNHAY
GAPDH counter – GAPDH inhibition flagged for Giardia aldolase hits; shares compounds with Giardia FBPA inh-1; GAPDH coupling enzyme counterscreen, biochemical, qHTS; Potency, µM (series often up to 57.5 µM), for inactives: at the highest dose activity change, negative = inhibition, hits mostly inhibitors; 1,500 tested, 6% active; AID 2795; further: potency means the concentration at half of the fitted maximal effect; nearly all actives have a fitted effect of over 55% in size
* hit, by the source's call; i = inactive; ? = inconclusive; nt = not tested or not shown; ! = not confirmed by another sample; [ ] = remark or other dose. Unless noted, the call rests on the fitted dose curve; in most records, active means well fitted curve in the direction sought with a large enough effect; inconclusive means small, poorly fitted or top-dose-only effect, or another doubt; inactive means no such curve, though single readings can be large; an effect the other way counts as inactive or inconclusive. On the % scale 0 is the no-effect control and ±100 the full control effect.

SMILES | HCMV antiviral | Vaccinia Venus | HCV inh | VACV mCherry inh | Giardia FBPA inh-1 | FMDV inh | Giardia growth | Mammal cell tox | Giardia FBPA inh-2 | Rabbit aldolase | GAPDH counter
CCCC(=O)NC(c1ccco1)c1cc([N+](=O)[O-])c2cccnc2c1O (centres undefined) | -64* | -5% | -5% | -11% | 7.1µM* | -30% | ? | -7% | -28% | -25% | ?
Cc1ccc(C)c(N2CCN(CCN3CCCCC3)CC2)c1 | 5 | nt | 1% | nt | 16µM* | -7% | ? | -1% | 4% | 6% | -14%
O=S(=O)(NCc1ccco1)c1cccc(S(=O)(=O)N2CCCCC2)c1 | 7 | -12% | 3% | i | 4% | 15% | nt | nt | nt | nt | nt
Cc1ccccc1NC(=O)CN1CCC(C(=O)c2ccc3c(c2)OCCO3)CC1 | -12 | -15% | 3% | -15% | -1% | -13% | nt | nt | nt | nt | nt
COC(=O)c1cnc(N)s1 | -20 | 7% | 1% | -13% | nt | 18% | nt | nt | nt | nt | nt
O=c1oc2c(O)c(O)cc3c(=O)oc4c(O)c(O)cc1c4c23 | nt | -21% | -8%[8.37 µM] | -4% | 2µM* | -24% | 15% | 4% | ? | ? | ?
CCOC(=O)c1c(C)oc2nc(C)nc(NCC3CCN(Cc4cccc(Cl)c4)CC3)c12 | 4 | -7% | nt | i | nt | 3% | nt | nt | nt | nt | nt
O=C(N/N=C/c1ccc[nH]1)c1ccc(O)cc1 | -16 | -5% | -5% | i | -10% | 25% | nt | nt | nt | nt | nt
COC(=O)/C(=C/Nc1cccc2ccccc12)[N+](=O)[O-] | 21 | -12% | -13% | -6% | ? | nt | -19%[38.3 µM] | -15% | ? | ? | ?
O=C(O)/C=C/C(=O)Nc1ccc(O)cc1 | -11 | nt | 12% | nt | ? | -3% | 16%[38.3 µM] | ? | 5.2µM* | ? | 5.8µM*
COC(=O)CN1C(C(=O)c2ccccc2)=C(OC(=O)c2ccc(C)cc2)c2ccccc2S1(=O)=O | 0 | -20% | nt | -15% | nt | -27% | nt | nt | nt | nt | nt
O=C(Nc1nccs1)c1cn2ccccc2n1 | 17 | nt | 13% | nt | 14µM* | 3% | ? | 20µM* | -7% | -3% | 1%
Cn1cnc([N+](=O)[O-])c1NC(C)(C)C | -16 | -25% | 11% | nt | 1% | -19% | nt | nt | nt | nt | nt
O=C(Nc1nc2c(F)c(F)c(F)cc2s1)c1ccco1 | 73 | -3% | 2% | -7% | 1% | 18% | nt | nt | nt | nt | nt
O=C(NN1C(=O)/C(=C/C=C/c2ccco2)SC1=S)c1ccncc1 | ? | 18% | -3% | -10% | 7.1µM* | 0% | -21%[38.3 µM] | -15% | ? | ? | -27%
O=C(O)c1ccc2cccnc2c1O | -32 | -11% | 14% | 1% | 20µM* | -2% | -26% | 7% | ? | -22% | -25%
CCn1c(CNc2ccc(Cl)cc2)nnc1SCc1ccc(Cl)cc1 | -11 | -23% | ? | ? | 4% | -15% | nt | nt | nt | nt | nt
CC1CCCN(C(=O)CCNC(=O)Cn2cnc3ccccc3c2=O)C1 (centres undefined) | -8 | 2% | 7% | -10% | 11% | -2% | nt | nt | nt | nt | nt
CCOc1ccc(CN2CCN(c3ncnc4sc5c(c34)CC(C)CC5)CC2)cc1 (centres undefined) | 22 | -1% | nt | -14% | nt | -7% | nt | nt | nt | nt | nt
O=C(CSc1nc2ccccc2o1)NCC1CCCO1 (centres undefined) | -10 | -7% | -10% | 0% | nt | 12% | nt | nt | nt | nt | nt
CN(CCOc1ccccc1)CC(=O)Nc1ccc(Cl)c(S(=O)(=O)N(C)C)c1 | -12 | -6% | -26% | -14% | 16µM* | ? | -16%[10.4 µM] | -2% | -5% | -1% | 9%
COc1ccc(S[C@]2(C(=O)N3CCCC3)CC(=O)N(c3ccc(OC)cc3)[C@@H]2c2ccc(OC)cc2)cc1 | -1 | nt | nt | nt | nt | nt | nt | nt | nt | nt | nt
COc1ccc(-c2ccnc3cc(C(=O)O)nn23)cc1 | -12 | -6% | 6% | -6% | 18µM* | 10% | 47% | 23% | 4% | 0% | 7%
CCCN(CCC)CCNC(=O)C1c2ccccc2C(=O)N(CCOC)C1c1ccc(F)cc1 (centres undefined) | -33 | nt | 10% | nt | 2% | 3% | nt | nt | nt | nt | nt
Cn1nnc(NC(=S)NC(=O)c2cccs2)n1 | ? | -8% | 19% | -1% | 2µM* | -3% | -8% | 4% | -1% | 7% | 7%
SMILES | HCMV antiviral | Vaccinia Venus | HCV inh | VACV mCherry inh | Giardia FBPA inh-1 | FMDV inh | Giardia growth | Mammal cell tox | Giardia FBPA inh-2 | Rabbit aldolase | GAPDH counter
CCC1=C(c2cc(OC)c(OC)c(OC)c2)C2(CCCC2)C(=O)O1 | 44 | -9% | 5% | i | 5% | -24% | nt | nt | nt | nt | nt
CC1(C)O[C@@H]2[C@H](O1)[C@@H](COS(=O)(=O)O)O[C@H]2n1c(=S)[nH]c2c(=O)[nH]c(N)nc21 | 9 | -16% | -2% | i | nt | -11% | nt | nt | nt | nt | nt
COc1cc(F)ccc1S(=O)(=O)N1CCN(Cc2ccccc2)CC1 | -9 | -6% | 1% | -15% | -8% | -20% | nt | nt | nt | nt | nt
CCNC(=S)NS(=O)(=O)c1ccc(F)cc1 | -11 | -8% | 15% | -15% | ? | 8% | 4%[38.3 µM] | 3% | 4% | -1% | 2%
S=C(Nc1ccccc1)c1ccccn1 | -15 | -24% | 1% | nt | 3.2µM*! | 24% | -14%[38.3 µM] | 20µM* | -8% | -8% | -10%
Cc1cc(C)nc(N/N=C/C2=C(O)CC(c3ccc(F)cc3)CC2=O)n1 (centres undefined) | -26 | nt | -28% | nt | -21% | 5% | 4%[38.3 µM] | ? | 9% | 7% | 1%
O=C(NC(=S)N(CCO)Cc1ccccc1)c1cc(Br)ccc1Cl | 26 | nt | 17% | nt | 16µM* | 5% | 12%[10.4 µM] | 4% | 10% | 11% | 17%
COC(=O)[C@@H]1[C@@H](CO)[C@@H]2Cn3c(ccc(Br)c3=O)[C@@H]2N1Cc1cccc(F)c1 | -3 | nt | nt | nt | nt | nt | nt | nt | nt | nt | nt
N#CCCN(Cc1ccccc1)C(=S)NC(=O)c1ccccc1 | -10 | nt | -1% | nt | 16µM* | -14% | 20% | 5% | 5% | 7% | 6%
Cc1nc(SCC(=O)c2ccccc2)n[nH]1 | 8 | nt | 1% | nt | 13µM* | 49% | 11% | -11% | 5% | 10% | 3%
